HSF1 inhib: HSF1 inhibitors in luciferase reporter cells, primary screen, cell-based, NIH3T3, luminescence; NIH3T3-HGL HSE-luciferase, MG132-induced, luminescence 8 h; active compounds read low; activity change, negative = inhibition, % at 7.5 µM (by protocol); 0.77% of 300,000 active;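 active = more than half of replicate wells show activity change below -50%, luminescence cut by over half; inconclusive = some wells, but at most half, below -50%; inactive = no replicate well below -50%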;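 also: luciferase reports HSF-1 transcriptional activity via heat shock element; 0% = median of DMSO wells and -100% = zero luminescence signal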
NOD2-RIPK2 inh: NOD2-RIPK2 binding disruptors in cells, primary screen, fluorescence, CHO cells, BLA complementation; CCF4 ratio; inhibition, % at 4.98 µM; 0.38% of 360,000 active; in the data active = inhibition above about 21%;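 also: 0% = vehicle only and 100% = reference blocker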
TLR9-MyD88 inh: inhibitors of TLR9-MyD88 association in cells, primary screen, cell-based, CHO, BLA complementation, fluorescence | Toll-like receptor 9 (Homo sapiens) + Myeloid differentiation primary response protein … | CCF4 FRET ratio | inhibition, % at 4.98 µM | 0.21% of 340,000 active | AID 504734, 2011;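 active = inhibition above the mean over all tested compounds plus 3 SD, cut at about 21% in these data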;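 also: 0% = DMSO only wells and 100% = clavulanate BLA inhibitor control wells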
TLR4-MyD88 BLA: inhibitors of TLR4-MyD88 association in cells, primary screen, cell-based, HeLa CL3-4, BLA complementation, FRET ratio | Toll-like receptor 4 (Homo sapiens) + Myeloid differentiation primary response protein … | inhibition, % at 8.4 µM | HeLa CL3-4 TLR4/MyD88 BLA complementation | AID 861, 2007 | 0.18% of 200,000 active; in the data active = inhibition above about 25%;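 also: 0% = vehicle and 100% = reference inhibitor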
HSF-1 act: HSF-1 activators, primary screen, NIH3T3-HGL cells, MG132 stress, luminescence, single point; NIH3T3-HGL HSF-1 luciferase reporter, 8 h; 100% = twice DMSO control signal; activation, % at 9 µM; 1.7% of 300,000 active;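 active = mean replicate activation of at least 50% with a set share of replicates each reaching 50%; inconclusive = only one of those two conditions met; inactive = mean below 50% and too few replicates reaching it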;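 also: 0% = median of the neutral control wells and 100% = twice that signal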
An asterisk follows results filed as active; u = inconclusive; x = no result shown. Sampled rows, rich in hits. Any-hit rate of the full collection: about 2.4%.

SMILES | HSF1 inhib | NOD2-RIPK2 inh | TLR9-MyD88 inh | TLR4-MyD88 BLA | HSF-1 act
COc1ccc(NC(=O)c2cc(-c3cc(Cl)ccc3OC)n[nH]2)c(OC)c1 | x | 5 | x | x | x
Cc1cccc(N2CCN(S(=O)(=O)c3c(C)[nH]c(C)c3C(=O)N3CCCC3)CC2C)c1 (centres undefined) | 17 | 11 | -12 | x | 55*
O=C1c2ccccc2C(=O)N1CC(O)Cn1nnc2ccccc21 (centres undefined) | -31 | -7 | -8 | -5 | -45
O=C(Nc1ccc2c(c1)OCCO2)C(c1ccnc2ccccc12)N1CCN(C/C=C/c2ccccc2)CC1 (centres undefined) | x | 1 | x | x | x
O=C(CN1CCOCC1)Nc1ccc(-c2nc3ccccc3[nH]2)cc1 | 30 | 5 | -7 | 4 | 56*
C/C(N)=C(/C#N)C(=O)CSc1nc2cc(Cl)ccc2s1 | 37 | -7 | -6 | -12 | 76*
O=C(c1cccc(N2C(=O)C3C4C=CC(C4)C3C2=O)c1)N1CCN(c2ccccc2F)CC1 (centres undefined) | -7 | -1 | 6 | x | -7
COc1cc(-c2nnc(CSc3nnc(Nc4ccc(C(C)C)cc4)s3)o2)cc(OC)c1OC | 28 | -10 | -5 | 12 | 56*
O=[N+]([O-])c1cccnc1NCCc1c[nH]c2ccccc12 | 24 | -5 | -6 | x | 54*
COc1ccc(OC)c(N(CC(=O)N2CCC(C)CC2)S(=O)(=O)c2ccc(OC)c(OC)c2)c1 | 6 | 1 | -5 | 3 | -1
N#CC1=C(N)NC(SCC(=O)Nc2ccccc2)=C(C#N)C12CCCCC2 | 40 | -12 | 1 | -8 | 71*
Cc1ccc(C)c(-n2c(CNC(=O)c3ccco3)nnc2SCC(=O)N2CCc3ccccc32)c1 | 11 | 5 | -9 | 4 | 58*
Cc1ccc(C(=O)N/C(=C\c2ccc(Br)cc2)c2nc(=S)[nH][nH]2)cc1 | -69* | -4 | 0 | -9 | -75
Cc1cc(C(=O)Nc2nnc(C3CCCCC3)s2)no1 | 3 | -1 | -8 | -12 | 4
Cc1ccc(C)c(NC(=O)CS(=O)(=O)c2cn(C)c3ccccc23)c1 | 29 | -5 | 4 | -15 | 54*
CCc1c2c(nc3ccc(OC(=O)N4CCC(N5CCCCC5)CC4)cc13)-c1cc3c(c(=O)n1C2)COC(=O)[C@]3(O)CC | 2 | -12 | -5 | x | 5
CCc1nc2ccc(C(=O)O)cc2nc1CC | -69* | 5 | 11 | -9 | -71
CCOc1ccc(-c2nc(CSCC(=O)NC3CC3)c(C)o2)cc1 | -84* | 5 | -3 | x | -85
O=C(N/C(=C/c1cccc(Br)c1)c1nc(=S)[nH][nH]1)c1ccccc1 | 5 | 1 | -2 | -8 | 5
COc1ccc(Cl)cc1NC(=O)c1cc(-c2cc(C)ccc2O)n[nH]1 | 18 | -6 | 1 | x | 34
C/C=C1\COC(C(=O)NCc2cccc(OC)c2OC)(C(F)(F)F)C=C1C=C1CCCCC1 (centres undefined) | 56 | 3 | -3 | x | 69*
Cc1ccccc1N1CCN(C2CCCN(C(=O)c3cnsn3)C2)CC1 (centres undefined) | -1 | -4 | -22 | x | 3
CCCCCCOc1ccc(/C=C/C(=O)N2CCOCC2)cc1OC | 4 | 12 | -1 | x | 17
Cc1nn(-c2ccc([N+](=O)[O-])cc2)c2c1C(c1cccc(Br)c1)N1C(=N2)C(=O)Nc2ccccc21 (centres undefined) | -3 | -5 | -4 | 0 | -10
O=C1N=c2ccccc2=C1c1[nH]c(=S)[nH]c1O | 3 | -15 | 0 | 5 | 36
SMILES | HSF1 inhib | NOD2-RIPK2 inh | TLR9-MyD88 inh | TLR4-MyD88 BLA | HSF-1 act
COc1ccc(CCNC(=O)COC(=O)/C=C/c2ccc3c(c2)OCO3)cc1OC | x | -10 | -4 | x | x
Nc1ccccc1C#CC(=O)c1ccccc1 | 58 | 1 | -9 | x | 84*
CC(C(=O)Nc1ccc(Cl)cc1)N1C(=O)NC2(CCCC2)C1=O (centres undefined) | -5 | 3 | 1 | x | -7
O=Cc1c(NCc2ccc(F)cc2)c2ccccc2[nH]c1=O | 2 | -10 | 4 | x | 6
O=C(OCn1ncc(Br)c(Br)c1=O)c1c(F)cccc1F | -95* | x | x | 18 | -96
CCNc1oc(-c2cccc3ccccc23)nc1C#N | 26 | 5 | -8 | -3 | 44
COc1ccc(NC(=O)Nc2cccc3c2O[C@@H](CN(C)S(=O)(=O)c2cn(C)cn2)[C@@H](C)CN([C@H](C)CO)C3=O)cc1 | x | -7 | 4 | x | x
CC1C(=O)N2CCCc3cc(NC(=O)CC(C)(C)C)cc1c32 (centres undefined) | -3 | -12 | 1 | x | -6
COc1ccc(Cl)cc1NC(=O)CN1C(=O)NC2(CCCC2)C1=O | 0 | -11 | 0 | x | 4
FC(F)(F)c1cccc(NC(=S)NCc2ccccn2)c1 | 22 | 10 | -5 | 1 | 57*
COc1ccc(-c2nnc(Nc3nc4c(OC)cccc4s3)o2)c(OC)c1 | 46 | 8 | 8 | 0 | 60*
Cc1ccccc1S(=O)(=O)N1CCN(c2ccc3c(c2)C2CC3CCN2C(=O)OCc2ccccc2)CC1 (centres undefined) | x | -3 | x | x | x
CCOc1ccc(N(CC(=O)NC2CCCCC2)C(=O)CCC(=O)Nc2nc(C)cs2)cc1 | -59* | -5 | -2 | x | -60
O=c1c2ccccc2cnn1CCOc1cccc(Br)c1 | 55 | 11 | -6 | x | 94*
O=C(COC(=O)c1ccccc1-n1cnnn1)c1ccc(F)cc1 | -53* | -3 | 3 | x | -57
Cc1cnc(NC(=O)CSc2ccc(Cl)cc2)s1 | 20 | -4 | 7 | -8 | 35
O=C(c1ccc(Br)cc1)c1cc(-c2ccccn2)c(N2CCOCC2)s1 | 5 | 3 | 12 | 12 | -4
COc1ccc(OC)c(NC(=O)COC(=O)CCNc2ccccc2OC)c1 | x | -10 | -11 | x | x
COc1ccc(CN2C(=O)C(CC(=O)NCc3cccs3)CC(C(=O)N3CCOCC3)=C2C)cc1 (centres undefined) | x | -6 | 4 | x | x
CC(=O)Nc1ccc(C(=O)OCCc2ccccc2)cc1 | 22 | 5 | -5 | x | 56*
COC(=O)c1ccccc1Sc1ncnc2onc(C)c12 | 72 | 1 | 5 | 4 | 86*
COc1ccc(/C=C/C(=O)N(C(C)C)C(C)C)cc1Br | 55 | -6 | 2 | 1 | 99*
CCOc1ccc(/C=N/NS(=O)(=O)c2ccc(C)cc2)cc1OC | 11 | -1 | -3 | x | 15
O=C(Cc1cccs1)N/N=C/C=C\c1ccco1 | 64 | -11 | 6 | 5 | 92*
CC(=O)c1cc(NC(=O)c2ccc(C)cc2)c(=O)oc1C | 37 | 9 | -1 | 0 | 43
CSc1ccc(CN2CCC(C)(Oc3cccc(Cl)c3)C2)cc1 (centres undefined) | x | -14 | x | x | x
COc1cccc(-c2cc(C(=O)Nc3cccnc3)no2)c1 | 33 | 6 | 6 | -2 | 78*
CCc1ccc2c(c1)C(c1ccc([N+](=O)[O-])cc1)=NNC(c1ccc(F)cc1)=N2 | 42 | 1 | 2 | 0 | 59*
COC1CCCN(C(=O)c2ccc(OC3CCN(CCc4ccccc4)CC3)cc2)C1 (centres undefined) | -74* | 0 | -8 | -5 | -77
